Experimental data as given in ChEMBL document CHEMBL3988442, “University of Dundee, Small-Polar-MMV Screening Library” (2021).

These compounds were tested against T1, Aspartate--tRNA(Asp/Asn) ligase (Mycobacterium tuberculosis (strain ATCC 25618 / H37Rv)) (UniProt P9WFW3) (assay: Assay for Asp RNA synthetase-1 from Mycobacterium tuberculosis). Conditions: 30 µM.
T1 sequence (whole entry): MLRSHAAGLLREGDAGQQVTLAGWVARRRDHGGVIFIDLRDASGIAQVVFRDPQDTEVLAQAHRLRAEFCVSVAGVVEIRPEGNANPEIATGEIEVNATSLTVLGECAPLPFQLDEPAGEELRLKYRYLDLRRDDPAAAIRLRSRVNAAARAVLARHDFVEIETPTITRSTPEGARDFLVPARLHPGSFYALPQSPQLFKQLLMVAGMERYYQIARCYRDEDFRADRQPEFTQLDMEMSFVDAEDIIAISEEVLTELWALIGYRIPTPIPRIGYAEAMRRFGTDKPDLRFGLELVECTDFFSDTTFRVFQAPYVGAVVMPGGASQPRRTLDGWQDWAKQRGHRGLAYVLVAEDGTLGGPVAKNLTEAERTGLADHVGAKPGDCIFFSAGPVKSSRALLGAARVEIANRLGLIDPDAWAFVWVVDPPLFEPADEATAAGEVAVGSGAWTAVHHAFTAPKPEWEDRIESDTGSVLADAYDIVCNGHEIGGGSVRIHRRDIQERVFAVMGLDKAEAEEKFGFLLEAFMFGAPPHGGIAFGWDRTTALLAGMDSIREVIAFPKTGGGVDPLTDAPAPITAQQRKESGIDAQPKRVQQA
Type: functional
Parameters: scale not given: in the data most compounds retested in dose-response had high values

Structure (SMILES) | Percent Effect
O=C(c1cccc2c1OCO2)N1CCCC(n2cccn2)C1 (stereo unspecified) | -0.706%
CC[C@H](C)Nc1nccc(-c2cnc3sc(C)c(C)n3c2=O)n1 | 0.808%
CC(C)C(=O)NCCCn1ncc2c(Cl)cccc21 | 16.5%
Cn1cnnc1C1CCCN(C(=O)NCc2cc[nH]n2)C1 (stereo unspecified) | 4.95%
O=C(NCC1CC1)[C@@H]1CCO[C@@H]2CCN(Cc3ccco3)C[C@H]21 | 7.48%
COCCN1CCC(NC(=O)C2(c3cc(C)cc(C)c3)CC2)CC1 | -4.05%
O=C(NCc1ccoc1)NC1CCCN(c2ncccn2)C1 (stereo unspecified) | -2.64%
O=C(C1CCC1)N1CCN(c2snc3ccccc23)CC1 | 2.29%
CN(C)C(=O)CC1CC2(CCN(c3ncccn3)CC2)c2ccccc21 (stereo unspecified) | 2.97%
O=C(CCc1cscn1)N1CCCC(c2ccn[nH]2)C1 (stereo unspecified) | -1.82%
Cc1cnn(CC(C)NCc2ccc(S(C)(=O)=O)cc2)c1 (stereo unspecified) | 1.18%
Cc1nc(CN2CCN(Cc3nccn3C)CC2)no1 | -3.87%
Cc1ccc2c(n1)N(Cc1cccnc1)CCN(C(=O)C1CCC1)C2 | 14.8%
COCCN(Cc1ccc(F)cc1Cl)C(=O)c1ccncc1 | -5.35%
c1cncc(COCc2nnc3n2CCN(Cc2ccsc2)C3)c1 | -0.684%
Cc1cccc2c1cnn2CCCNC(=O)CCCC(=O)O | 15.5%
CCCn1nc2c(cc1=O)CN(CC(=O)Nc1ccncc1)CC2 | 2.52%
CCCc1noc(CN(C)C(=O)C2COc3ccccc3C2)n1 (stereo unspecified) | 1.75%
CCOc1cc(CN(C)CCOC)ccc1OC(F)F | -3.33%
CN(CCN1CCCCCC1)C(=O)c1cc(CN2CCC(O)CC2)on1 | 5.29%
Cc1noc(C2CCN(Cc3cc(=O)n(C)c(=O)n3C)CC2)n1 | -4.37%
